The structures appear in SMILES notation. Out of some 320,000 compounds screened, about 2,100 (0.66%) were called active. Another 53% or so got no clear call; they are omitted. Calls follow the shape of the dose curve; as a rule, active = well fitted inhibition curve with a large enough effect in the signal ratio, with a control signal flat (not every such curve was filed as active); inconclusive = small, poorly fitted or top-dose-only effect, or effect the other way, or a change in a side signal; inactive = flat fitted curve, though single readings scatter; the % refers to the signal ratio. The sample as a whole holds a higher share of actives than the screen did.
Potency is read from the fitted curve at half-maximal effect.

This experiment can be described thus: qHTS Assay for Lipid Storage Modulators in Drosophila S3 Cells.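 As to cell number change: cells counted by Cell Tracker Red CMTPX staining in the red channel.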 The conditions noted are these: BODIPY lipid droplet fluorescence, 18-24 h, cells fed with added oleic acid; cell number change: measured here: cell count max response; series mostly up to 46.1 µM. In short, it runs like this:
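Laser-scanning cytometry quantifies lipid droplet accumulation (500–530 nm total intensity; droplet/cell object ratio) in oleic acid-fed (400 uM added) Drosophila S3 cells treated with a concentration series. 20 uM Triacsin C defined 100% inhibition.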
For orientation: In qHTS, concentration-response curves come from the screen itself.
In the case of `COc1ccc(CNc2oc(-c3cccc4ccccc34)nc2C#N)cc1`, the Potency result was “inactive” and the cell number change was -5.87%. On to `CCOC(=O)CSc1ncnc2c1cnn2-c1ccc(Cl)cc1`, for which the Potency was 0.184 µM (active) and the cell number change is 4.64%. Consider `c1ccc(-c2nnc(-c3ccccc3)o2)cc1`, for which the Potency result was “inactive” and the cell number change is 0.828%. In the same order, the values of `CCOC(=O)N1CCN(c2c(NC3CCN(Cc4ccccc4)CC3)c(=O)c2=O)CC1` are “inactive” and 6.86%. Take `CCCNC(=O)c1oc2ccc3c(c2c1C)C(O)CC(C)(C)O3` (stereo not drawn): the Potency entry was “inactive” and the cell number change is 11.7%. As to `COC(=O)c1cc(C)sc1NC(=O)CC1Nc2ccccc2NC1=O` (stereo not drawn), the Potency was 16.4 µM (active) and the cell number change is -20.6%. Turning to `CCOc1ccccc1NS(=O)(=O)c1ccc(OC)c(OC)c1`, the Potency result was “inactive” and the cell number change stood at -6.31%. Regarding `COC(=O)C(NC(=O)c1ccc(F)cc1)(Nc1ncc(S(=O)(=O)c2ccc([N+](=O)[O-])cc2)s1)C(F)(F)F` (stereo not drawn), the Potency entry is “inactive” and the cell number change was 0.5%. Take `O=c1ccc(-c2ccc(S(=O)(=O)N3CCN(c4cccc(Cl)c4)CC3)o2)n[nH]1`: the Potency result was “inactive” and the cell number change stood at 7.08%. Taken in the same sequence, the figures for `CCN(C(=O)COC(=O)c1cnc(C)cn1)C1CCCCC1` were “inactive” and 18.1%. As for `CC1CCN(CCCCOc2ccccc2F)CC1`, the Potency entry is “inactive” and the cell number change is 12.3%. Turning to `Cc1ccc(S(=O)(=O)N2CCN(C(=O)c3nn(C(C)C)c(=O)c4ccccc34)CC2)cc1C`, the Potency entry is “inactive”. As to `COc1ccc(C)cc1NS(=O)(=O)c1ccc2c(c1)N(C)CCO2`, the Potency was 20.6 µM (active) and the cell number change stood at 6.6%. In the same order, the values of `O=C1CCC(C(=O)NCc2ccccc2)N1` (stereo not drawn) are “inactive” and 7.41%.

On to `CC(=O)N1CCN(S(=O)(=O)c2cccc(C(=O)OCc3cccc(F)c3)c2)CC1`, for which the Potency is 6.51 µM (active) and the cell number change was -11.8%. For the compound `CC(Oc1ccc(C(=O)c2ccccc2)cc1)C(=O)N1CCOCC1` (stereo not drawn), the Potency result was “inactive”. With `CC(C)Oc1cccc(C(=O)O)c1`, the Potency is 16.4 µM (active) and the cell number change is 0.0714%. As to `CCOc1ccc(NC(=O)Nc2ccc(NC(C)=O)cc2)cc1`, the Potency result was “inactive” and the cell number change was found to be 11%. Regarding `Cc1ccc(NC(=O)CN2C(=O)CSC2=O)cc1`, the Potency entry is “inactive” and the cell number change was -1.37%. As for `COc1ccc(C2(C(=O)Nc3ccc(C(=O)N4CCOCC4)cc3)CCOCC2)cc1`, the Potency entry was “inactive” and the cell number change is 6.9%.

Take `C=CCNC(=O)NC(=O)COC(=O)/C(C#N)=C/c1cc(C)n(CC(C)C)c1C`: the Potency result was “inactive” and the cell number change was 19.6%. As for `COc1cccc(NC(=O)CN(C)C(=O)c2ccccc2-c2nc3ccccc3s2)c1`, the Potency entry is “inactive” and the cell number change was -6.15%.

As to `CCCn1c(N)c(C(=O)CSc2nnc(C3CC3)n2Cc2ccccc2)c(=O)[nH]c1=O`, the Potency entry is “inactive” and the cell number change stood at 7.78%. Turning to `Nc1c(Cl)cc(C2=NCCn3c2c2ccc([N+](=O)[O-])cc2[n+]3[O-])cc1Cl`, the Potency result was “inactive” and the cell number change was -13.5%. Turning to `O=C(CCc1ccccc1)NC(NC(=S)Nc1ccc(Br)cc1)C(Cl)(Cl)Cl` (stereo not drawn), the Potency entry was “inactive” and the cell number change was found to be -27.3%.

For the compound `O=C(CN1C(=O)NC2(CCCC2)C1=O)Nc1ccccc1F`, the Potency entry is “inactive” and the cell number change stood at -18%. With `Cc1ccc(-n2c(C)cc(/C=N/NC(=O)c3ccncc3)c2C)cc1`, the Potency entry is “inactive”. Still for that read-out and setting: with `COc1ccc(-c2ccc(SCC(=O)N3c4ccccc4CC3C)nn2)cc1OC` (stereo not drawn) the entry was “inactive”. As for `N#Cc1ccc(OCC(=O)Nc2nc(-c3cccnc3)cs2)cc1`, the Potency result was “inactive” and the cell number change turned out to be -1.13%. In the case of `COc1ccccc1N=Nc1c(C)[nH]n(-c2ccccc2)c1=O`, the Potency is 14.6 µM (active) and the cell number change was 0.338%. With `Cc1cc(C)cc(OCC(=O)OCC(=O)NC2CCCCCCC2)c1`, the Potency entry is “inactive” and the cell number change was determined as -3.74%. Turning to `O=c1[nH]c(C2CCN(S(=O)(=O)c3ccccc3)CC2)nc2c1nnn2Cc1cccc(Cl)c1`, the Potency entry is “inactive” and the cell number change came to 26.3%.

Consider `COc1ccc(C(=O)CSc2nnc(C3CC3)n2N)cc1`, for which the Potency result is “inactive” and the cell number change was -1.83%.

In the case of `Cc1cc(-n2c(C)cc(C(=O)COc3cc(F)ccc3[N+](=O)[O-])c2C)no1`, the Potency was 8.2 µM (active) and the cell number change is 1.91%.

In the case of `O=[N+]([O-])c1cccc(-c2nnc3n2CCCCC3)c1`, the Potency entry is “inactive” and the cell number change was 8.75%.

Regarding `CCC(=O)N(CCC(c1ccccc1)c1ccco1)Cc1cccs1` (stereo not drawn), the Potency result was “inactive” and the cell number change was 1.01%. Turning to `CCC(O)CNc1nc(-n2nc(C)cc2C)nc2sc3c(c12)CCCC3` (stereo not drawn), the Potency entry was “inactive” and the cell number change was 1.08%. On to `CC(C)NC(=O)c1[nH]nc2c1CCc1ccccc1-2`, for which the Potency entry was “inactive” and the cell number change is -0.945%. For `COC(=O)C1CCN(C(=O)C23CCC(C)(C(=O)O2)C3(C)C)CC1` (stereo not drawn), the Potency result was “inactive”. For the compound `O=C(Oc1ccc(=O)n(-c2ccccc2)n1)c1cccc(Cl)c1`, the Potency entry is “inactive” and the cell number change worked out at -1.38%.

On to `CCOc1ccc(Cn2nnc(C(=O)NCCc3ccc(Cl)cc3)c2N)cc1`, for which the Potency was 18.4 µM (active) and the cell number change was 1.29%. Turning to `Cc1cccc(NC(=O)CS(=O)(=O)c2cn(C)c3ccccc23)c1C`, the Potency entry is “inactive”. In the case of `O=C(Nc1ccccc1C(=O)OC1CCOC1=O)c1ccco1` (stereo not drawn), the Potency entry is “inactive” and the cell number change is 2.86%. As to `COc1ccc(Cl)cc1C(=O)NNC(=O)c1cccnc1`, the Potency result is “inactive”. For `O=C(/C=C/c1cccc([N+](=O)[O-])c1)N1CCN(C(=O)c2ccco2)CC1`, the Potency result is “inactive” and the cell number change was 23.6%.

As for `C/C(=N\NS(=O)(=O)c1ccc([N+](=O)[O-])cc1)c1c[nH]c2ccccc12`, the Potency entry is “inactive” and the cell number change worked out at -0.495%. As to `COC(=O)CN(c1cccc(F)c1)S(C)(=O)=O`, the Potency entry is “inactive”.

As to `Oc1ccc(-c2nc(-c3ccc(O)c(O)c3)cs2)cc1`, the Potency was 0.0116 µM (active) and the cell number change was -11.8%.
